Compound activity from PubChem.
The sample as a whole holds a higher share of hits than the screen did.
CapD inh: CapD enzyme inhibition. purified CapD enzyme, fluorescence intensity read-out; stronger effect = lower value. z-score (concentration not given with the values). 140,000 compounds, 0.23% hits; in the data active means z-score mostly below about -2.9, no sharp cut-off; inactive means mostly above about -1.9
Hits are given with their value; – = inactive.

SMILES	CapD inh
O=C(c1ccccc1)c1cc(Br)ccc1N=Cc1ccccc1O	–
CN(C)/C=C/C(=O)c1cccs1	-4.9
CCOC(=O)c1c(C)n(-c2ccccc2)c2ccc(OC(=O)c3ccc(S(=O)(=O)N(CC)CC)cc3)cc12	–
CC(N=CC1=C(O)CNC1=O)c1ccccc1 (centres undefined)	–
COc1ccc(C(=O)OCc2nc3ccccc3s2)cc1	–
CN1CCN(c2cc(N(C)CCO)c([N+](=O)[O-])c3nonc23)CC1	-4.2
COc1ccc(C(O)c2nccn2Cc2ccccc2)cc1OC (centres undefined)	–
CC(Oc1ccccc1)C(=O)NCCSc1c[nH]c2ccccc12 (centres undefined)	–
COc1ccc2c(c1)C=C(C#N)CO2	–
O=C(O)CN1C(=O)/C(=C\c2cc([N+](=O)[O-])cc(Br)c2O)SC1=S	-7.9
CCCCN(CCCC)CCC(=O)NN1S(=O)(=O)c2ccccc2S1(=O)=O	–
O=c1c2cc(Br)ccc2nc(-c2ccc(Cl)c(Cl)c2)n1O	–
COc1ccc(CCC(=O)c2c(O)cc(O[C@@H]3O[C@H](CO)C(O)[C@H](O)C3O[C@@H]3O[C@@H](C)[C@H](O)[C@@H](O)[C@H]3O)cc2O)cc1O (some centres undefined)	–
O=c1[nH]c2ccccc2nc1/C=C(\O)c1ccccc1	–
COc1ccc(Oc2ncccc2NC(=O)c2ccco2)cc1	–
N#C/C(=N/O)c1nc2ccccc2s1	-4.5
O=C1N=c2ccccc2=C1N=Nc1c(O)[nH]c2ccccc12	–
CN1/C(=C\C=Nc2ccc(C(=O)O)cc2)C(C)(C)c2ccccc21	-3.2
CCOc1cc(Br)c(Br)c(/C=C2\SC(=S)N(CC(=O)O)C2=O)c1O	-3.8
O=C(Cc1ccccc1)c1ccc(O)cc1	–
CC(C)(C)c1cc(OC(=O)c2ccc(Cl)cc2Cl)c(C(C)(C)C)cc1OC(=O)c1ccc(Cl)cc1Cl	–
COc1cccc2c1c(NC(=O)C1CCN(C(=O)OCc3ccccc3)CC1)nn2C	–
CCC(=O)N(CCC1(c2ccccc2)CCOC(C)(C)C1)Cc1ccc(OC(C)C)cc1 (centres undefined)	–
COC(=O)c1ccccc1NC(=O)Cn1ncc2c3ccccc3n(Cc3ccccc3)c2c1=O	–
CCN1CCN(C(c2cccs2)C(C)NC(=O)C(C)C)CC1 (centres undefined)	-5.4
SMILES	CapD inh
O=C1CCCC2=C1C(c1ccc(Cl)cc1)Nc1ccccc1N2 (centres undefined)	–
CCCS(=O)(=O)c1c(S(=O)(=O)CCC)c2cc(-c3ccncc3)ccn2c1C(=O)N/N=C/c1ccc(N(C)C)cc1	–
O=C(CCS(=O)(=O)c1cccs1)NC1CCCc2ccccc21 (centres undefined)	–
CC(=O)Oc1ccc(/C=C2/C(=N)N3C(=NC2=O)SN=C3SC(C)C)cc1	–
C=CCN(C(=O)c1ccc(OC)cc1)c1nnc(-c2ccncc2)s1	–
O=C(NN1S(=O)(=O)c2ccccc2S1(=O)=O)c1nsnc1NCCCl	-6.3
C=CCN1C(=O)/C(=C\c2ccc(-c3ccc(Cl)c([N+](=O)[O-])c3)o2)C(=O)NC1=S	–
Clc1ccccc1CNCc1ccc2c(c1)OCO2	–
N#C/C(=C\C=C\c1ccco1)C(N)=S	-12
NS(=O)(=O)c1ccc(-n2cccc2C=Nn2cnnc2)cc1	–
NC(=O)c1oc2ccccc2c1NC(=O)c1cccs1	–
Cc1noc(/C=C/N(C)C)c1S(=O)(=O)N1CCCC(C(=O)NC2CCCCC2)C1 (centres undefined)	–
O=C(O)CC(C(=O)O)N1C(=O)/C(=C/c2ccc(Cl)cc2)SC1=S (centres undefined)	–
C(=Nc1ccc(Cc2ccc(N=Cc3ccccn3)cc2)cc1)c1ccccn1	–
CCOc1cc(/C=C2\C(=O)Nc3ccc(Br)cc32)ccc1OCC(=O)O	–
CCc1ccc(NS(=O)(=O)c2ccc3[nH]cc(C(=O)N(CC)CC)c(=O)c3c2)cc1	–
O=C(O)CN1C(=O)/C(=C\c2cc([N+](=O)[O-])ccc2O)SC1=S	-5.2
O=C(NC(C(F)(F)F)C(F)(F)F)OCc1ccccc1	–
O=C(O)c1ccc(Nc2nccc(Nc3ccccc3C(=O)O)n2)cc1	–
O=C(O)COCc1nc(-c2cnccn2)no1	–
CSc1ccc(C=C(C#N)C#N)cc1	–
O=C(N/N=C/c1ccccn1)c1ccc([N+](=O)[O-])o1	-4.3
Cn1c(=O)c2c(nc(Sc3ncnn3CC(=O)NC(C)(C)C)n2C)n(C)c1=O	–
CSC(=Nc1ccccc1)C(C#N)c1nc2ccccc2[nH]1 (centres undefined)	–
O=C(O)c1cc(Nc2ccccc2C(=O)O)nc(Nc2ccccc2C(=O)O)n1	-5.1
SMILES	CapD inh
N#CC1=C(N)SC(c2cccs2)C(C#N)=C1N (centres undefined)	-5.1
N#C/C(=C\C=C\c1ccco1)c1nc2c(s1)CCCC2	–
CC(=O)N1C(=O)c2ccccc2C1=O	-5.4
CSC(SC)=C(C#N)c1nc2ccccc2s1	–
CCCCc1c(C)nc(N)[nH]c1=O	–
O=C(/C=C/c1ccc(Cl)cc1)C1(O)CCCCC1	–
O=C(Nc1ccccc1N1CCCCC1)C1CCCCC1	–
O=[N+]([O-])/C=C/c1c(F)cccc1Cl	–
CCOC(=O)CCc1c(C)nc2ncnn2c1C	–
Cc1ccc(N2C(=O)C(O)=CC2(O)c2ccccc2)cc1 (centres undefined)	–
COc1ccc(OC)c(S(=O)(=O)NCCc2sc(-c3ccc(OC)c(OC)c3)nc2C)c1	–
Cc1c(C(=O)/C=C/N(C)C)nnn1-c1ccccc1	-5.5
CCOC(=O)CCc1c(CC(=O)OCC)c[nH]c1/C=N/O	-10
C=CCSc1nc2sc3c(c2c(=O)[nH]1)CCCC3	–
O=c1c(C=Nc2cccc(C(F)(F)F)c2)c[nH]n1-c1cccc(Cl)n1	–
COc1ccc2[nH]cc(CCNC(=O)OCCc3ccccc3F)c2c1	–
CCOC(=O)c1sc(NC(=O)c2cccc(OC)c2)nc1-c1ccccc1	–
CCCN1CCN(C(=O)c2sc3nc4n(c(=O)c3c2C)CCCC4)CC1	–
COc1cc(C=C2C(=O)N(C)C(=O)N(C)C2=O)ccc1OCCOc1ccc([N+](=O)[O-])cc1	–
COc1ccccc1NC(=O)/C=C/c1ccccc1	–
Cc1c(NS(=O)(=O)N2CCCCC2)c(=O)n(-c2ccccc2)n1C	–
CCOc1cc(/C=C2\SC(=O)N(Cc3ccc(F)cc3)C2=O)ccc1O	–
CCC(Sc1nc2nccnc2c(=O)n1Cc1ccc2c(c1)OCO2)C(=O)NC1CCCCC1 (centres undefined)	–
O=C(CSc1ncnc2ccccc12)N(Cc1ccccc1)Cc1ccccc1	–
CCC1CCCCN1S(=O)(=O)c1ccc(NC(=O)COc2ccc(OC)cc2)cc1 (centres undefined)	–
SMILES	CapD inh
O=C(/C=C/c1ccccc1)C1(O)CCCCC1	–
CCOc1cccc2sc(=NC(=O)c3ccc(C#N)cc3)n(CC)c12	–
CSc1sc(C(=O)/C=C/N(C)C)c(-c2cccs2)c1C#N	–
N#CC(=C1CCCCC1)c1nc2ccccc2s1	–
CCCc1ccc(S(=O)(=O)N2CCCC2C(=O)OCc2ccc([N+](=O)[O-])cc2)cc1 (centres undefined)	–
FC(F)(F)c1ccc(-c2[nH]ncc2-c2ccncc2)cc1	–
O=C(CCc1ccccc1)Nc1nc2ccc(F)cc2s1	–
CN(C)/C=C/C=C1\N=C(c2ccccc2)OC1=O	-7
CC(C)C(=O)NC(C)C(c1cccs1)N1CCOCC1 (centres undefined)	–
Cc1cc2nc(SCCN3CCCC3)[nH]c2cc1C	–
O=C(Nc1ncnc2sc3c(c12)CCCC3)c1ccc(F)cc1	–
CC(=O)Nc1ccc2nc(NC(=O)C(C)(C)C)sc2c1	–
COc1cccc(N2C(=O)/C(=C/C=C/c3ccco3)C(=O)NC2=S)c1	-7.4
Cc1c(Cl)cccc1NC(=O)c1cccs1	–
CCOC(=O)c1[nH]c(=O)[nH]c1COC(=O)CNC(=O)c1ccccc1	-6.1
CCOC(=O)c1c(NC(C)=O)nc(SC)n1Cc1cccs1	–
CC1(C)CC(Nc2ccc(Cl)cc2)CCO1 (centres undefined)	–
NC(=S)N/N=C/c1ccco1	–
N#Cc1ccccc1Cn1cc(C(=O)c2cccs2)c2ccccc21	–
